Among all 360,000 compounds or so, about 3,700 (1%) were called active. Not shown: some 2% with an inconclusive outcome.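 The calls were made as follows: active = normalized GFP-positive differentiation at or above the plate's own cutoff, the solvent-only control mean plus 3 SD; inconclusive = no clear call, values can overlap the other calls; inactive = the rest.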 For the sample, actives were picked, then their nearest neighbours and some compounds at random.
Assay: induction of myeloid progenitor differentiation, primary screen, cell-based, flow cytometry, MLPCN library (AID 624256);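 as to GFP+ MAC1+ double positive: cells exposed to compound for four days before flow analysis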;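 as to normalized GFP-positive differentiation: cells exposed to compound for four days before flow analysis; 0% = DMSO wells and 100% = fulvestrant positive control at 5 µM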
Conditions: ER-HoxA9 myeloid progenitors, lysozyme-GFP differentiation, at 10 µM; GFP+ MAC1+ double positive: measured here: differentiation confirmed by MAC1 staining, stronger effect = higher value; normalized GFP-positive differentiation: stronger effect = higher value

Compound	GFP+ MAC1+ double positive [%]	outcome	normalized GFP-positive differentiation
COc1ccc(-c2[nH][nH]c(=O)c2NC(=O)c2ccc([N+](=O)[O-])cc2)cc1	0.8	inactive	–
O=C(Cc1nc2ccccc2[nH]c1=O)c1ccc(Cl)cc1	72.3	–	347% (active)
COC(=O)c1ccc2nc(-c3ccc(OC)c(OC)c3)c(Cc3ccccc3)n2c1	0.7	inactive	–
CCN(CC)S(=O)(=O)c1cc(C(=O)Nc2cc(S(=O)(=O)N3CCOCC3)ccc2N2CCCC2)ccc1F	0.3	inactive	–
Cc1ccc(S(=O)(=O)N2CC3C(=O)C[C@@H](c4ccccc4Cl)N(S(=O)(=O)c4ccc(C)cc4)C3CC2c2ccccc2)cc1 (stereo partly drawn)	1.9	inactive	–
N#CC1=C(N)Oc2c(sc3ccccc23)C1c1ccco1 (stereo not drawn)	2.5	–	197% (active)
CNC[C@H]1OCc2cnnn2CCCC(=O)N([C@H](C)CO)C[C@@H]1C	0.8	inactive	–
Cn1c(C(=O)NCCCN2CCN(c3cccc(Cl)c3)CC2)cc2c(=O)n(C)c3ccccc3c21	11.3	–	36.1% (active)
OC(c1ccccc1)c1nc(-c2cnc3ccccc3c2)cs1 (stereo not drawn)	0.6	inactive	–
Cn1c(Nc2ccc(F)cc2)nc2cc(-c3ccsc3)sc2c1=O	0.7	inactive	–
Cc1cc(=O)oc2ccc(OCC(=O)O)cc12	2.2	inactive	–
Cc1nc(Nc2ccccc2F)c2nnn(Cc3ccccc3Cl)c2n1	0.5	inactive	–
CCC1CCCCN1C(=O)CSc1nc(C)cc(C)n1 (stereo not drawn)	1.8	inactive	–
CCCOC(=O)Cc1c(O)c2ccccc2[nH]c1=O	0.6	inactive	–
CC(C)c1nc(SCC(=O)Nc2cccc(C(=O)O)c2)c2c3c(sc2n1)CCCC3	1.4	inactive	–
CC1CCN(C(=O)c2ccc(S(=O)(=O)Cc3cc(F)ccc3F)c([N+](=O)[O-])c2)CC1	1	–	43.9% (active)
O=c1c(-c2ccc(Cl)cc2)[n+]([O-])c2ccccc2n1OCc1nc2ccccc2[nH]1	0.7	inactive	–
CCc1nc2c(OCc3ccccc3)cccn2c1N(C)C(=O)c1ccco1	1.6	inactive	–
COc1cc(N2CCCC2)c(OC)cc1/C=C(/C#N)c1cccc(Br)c1	15	–	258% (active)
Cc1ccc(C(=O)Nc2c(-c3ccccc3)[nH][nH]c2=O)cc1	0.3	inactive	–
O=C1NC[C@H](CCCCN2C[C@H](Cc3ccc(O)cc3)N(CC3CCCCC3)C(=O)C2=O)N(CCc2ccccc2)C1=O	0.6	inactive	–
Cc1cc(NC(=O)CSc2nc(C(C)C)nc3sc4c(c23)CCC(C)C4)no1 (stereo not drawn)	6.9	–	29.7% (active)
CCOC(=O)[C@]12CCCC=C1N(Cc1ccc(Cl)cc1Cl)C(=O)[C@H](CC(=O)N1CCCCC1)C2	0.5	inactive	–
COc1ccc(/C=C2\SC(=S)N(CCC(=O)N3CCOCC3)C2=O)cc1OC	0.9	inactive	–
O=c1c2ccccc2oc2nc3n(c(=O)c12)CCCS3	7.5	inactive	–
N#CCCN(C(=O)COC(=O)c1ccc(S(=O)(=O)N2CCCCCC2)cc1)c1ccccc1	0.7	inactive	–
CN=c1scc(-c2cc(OC)ccc2OC)n1/N=C/c1c(C)[nH]c2ccccc12	1.2	inactive	–

Compound	GFP+ MAC1+ double positive [%]	outcome	normalized GFP-positive differentiation
CCCc1nc2ccccc2n1C(C)C(=O)NC(C)(C)C (stereo not drawn)	3.7	inactive	–
CC1CCc2sc(C(=O)NCC(c3ccco3)N3CCCCC3)cc2C1 (stereo not drawn)	0.5	inactive	–
O=C(Cc1ccc(Cl)cc1)c1ccccc1	0.7	inactive	–
O=C(CCCN1C(=O)CCC1=O)Nc1ccc(Cl)c(C(F)(F)F)c1	8.3	–	22.8% (active)
CC(C)C[C@H]1CNC(=S)N1C[C@H]1CCCN1C[C@H](Cc1ccc(O)cc1)N1C[C@H](Cc2ccc(O)cc2)N(CC2CCCCC2)C1=S	1.3	inactive	–
CCOC(=O)C1CCCN(C(=O)c2cccc3ccccc23)CC1 (stereo not drawn)	1.7	inactive	–
C[C@@H]1CN([C@@H](C)CO)C(=O)c2cc(NC(=O)C3CC3)ccc2O[C@H]1CN(C)C	1.9	inactive	–
CCN(CC)C(=O)C1CCCN(Cc2cccc(Cl)c2)C1 (stereo not drawn)	1	inactive	–
CCN(CC)c1ccc2cc(C(=O)O)c(=O)oc2c1	2.8	–	30.9% (active)
COc1ccc(N2c3ccccc3CN(Cc3ccccc3)[C@@H](C)[C@H]2Cc2ccc(-c3ccccc3)cc2)cc1	3	inactive	–
CCC(c1nnnn1-c1ccc2c(c1)OCCO2)N1CCN(c2ccc(C(F)(F)F)cn2)CC1 (stereo not drawn)	0.4	inactive	–
CC(C)C[C@@H](COCc1ccc(Cl)cc1)N1CCN(C(=O)c2ccc(Cl)cc2Cl)CCC1=O	0.8	inactive	–
CC(=O)C1=C(C)NC(C)=C(C(C)=O)C1c1cn(-c2ccccc2)nc1-c1cccs1	0.7	inactive	–
CCCc1nc2c3ccccc3ccn2c1Cc1ccccc1C(F)(F)F	1.1	inactive	–
O=C(C[n+]1ccc2c(c1)nnn2-c1ccccc1)c1ccc(Cl)cc1	0.8	–	63.4% (active)
N#C/C(=C\c1ccc(N2CCOCC2)o1)C(=O)N1CCOCC1	0.4	inactive	–
O=C(NCc1ccc(F)cc1)c1cc(C2CCCCN2C(=O)C2CCCCC2)on1 (stereo not drawn)	1.3	inactive	–
COCCCn1cc(CN2CC(N(C)C)CS2(=O)=O)nn1 (stereo not drawn)	0.8	inactive	–
CC(C)C[C@@H]1Cc2[nH][nH]c(=O)c2[C@H](CCc2ccccc2)O1	0.9	inactive	–
Fc1cccc(Cc2c(-c3cccc(Cl)c3)nc3ccc(Br)cn23)c1	0.4	inactive	–
CN1C(=O)[C@H]2[C@@H](C3CC3)N3C(=O)CN(Cc4ccccc4)C(=O)[C@@]3(C)[C@H]2C1=O	1.6	inactive	–
C=CCOc1ccc(/C=C/C(=O)OCC(=O)NC(C)c2ccc(F)cc2)cc1 (stereo not drawn)	0.7	inactive	–
Cc1cc(C)cc(NC(=O)CCN2C(=O)c3ccccc3C2=O)c1	0.5	inactive	–
Nc1[nH]c(C(=O)c2ccccc2)c(-c2ccncc2)c1C(=O)NCc1cccc2ccccc12	1.6	inactive	–
CSc1ncccc1C(=O)NC1CCCCCC1	4.7	–	171% (active)
CC(=O)N1CCN(Cc2cc(=O)oc3cc(C)ccc23)CC1	1.6	inactive	–
O=C(N/N=C/c1ccccc1O)/C(=C/c1ccccc1)CCO	4.1	–	31.5% (active)

Source: PubChem BioAssay AID624256 (NMMLSC, 2012)
